Measured values taken from PubChem BioAssay (Tox21).
Results filed as inconclusive are left out. Where a call stands in place of a potency, no number is given. A number with no mark means an inactive call. Activity calls are given as the source filed them. The call rests on the fitted dose curve; in most records, active means well fitted curve in the direction sought with a large enough effect in the repeat runs; inconclusive means weak or mixed curves; inactive means no such curve, though single readings can be large; an effect the other way counts as inactive or inconclusive.

What follows are molecules tested against Nuclear receptor subfamily 1 group I member 2 (Rattus norvegicus) (UniProt Q9R1A7) (assay: Rat pregnane X receptor (rPXR) activation by small molecules, qHTS assay (AID 1346983; further: nearly all actives have a fitted effect of over 20% in size; further: potency means the concentration at half of the fitted maximal effect)). Settings: rPXR luciferase reporter cells, One-Glo luminescence, 24 h; max activation: hits give high values.
Nuclear receptor subfamily 1 group I member 2 (Rattus norvegicus), sequence (Q9R1A7 whole entry, looked up): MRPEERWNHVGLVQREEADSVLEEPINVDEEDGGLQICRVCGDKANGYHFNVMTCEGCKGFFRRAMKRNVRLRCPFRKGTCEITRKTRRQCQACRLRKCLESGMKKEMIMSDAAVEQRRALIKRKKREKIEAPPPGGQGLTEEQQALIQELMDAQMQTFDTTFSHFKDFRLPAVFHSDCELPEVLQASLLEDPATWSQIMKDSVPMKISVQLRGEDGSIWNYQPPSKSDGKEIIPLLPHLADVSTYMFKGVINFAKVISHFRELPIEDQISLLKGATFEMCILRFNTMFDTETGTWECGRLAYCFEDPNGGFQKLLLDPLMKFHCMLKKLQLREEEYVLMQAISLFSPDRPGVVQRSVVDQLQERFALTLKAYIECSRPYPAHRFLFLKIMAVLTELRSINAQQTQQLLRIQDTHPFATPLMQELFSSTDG
Method in brief: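 Cell-based rPXR activation assay: rPXR cells, 2,000 per well, rested 5hr at 37 C, then exposed to compounds in DMSO for 24 hr at 37 C. Luciferase activity read by One-Glo luminescence after 30 min at room temperature.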

Question: Which max activation does the source give for CC1Cc2ccccc2N1NC(=O)c1ccc(Cl)c(S(N)(=O)=O)c1 (stereo unspecified) here?
Answer: -2.07%

Question: Which max activation does the source give for CCOC(=O)[C@H](CCc1ccccc1)N[C@@H](C)C(=O)N1Cc2ccccc2C[C@H]1C(=O)O here?
Answer: -0.751%

Question: Which max activation does the source give for COC(=O)c1ccccc1O here?
Answer: -0.564%

Question: How did the Potency turn out when COC(=O)Nc1nc2ccc(Sc3ccccc3)cc2[nH]1 was run?
Answer: 1.26 µM (active)

Question: With CC#C[C@]1(O)CC[C@H]2[C@@H]3CCC4=CC(=O)CCC4=C3[C@@H](c3ccc(N(C)C)cc3)C[C@@]21C as the molecule, how does the Potency read?
Answer: 10 µM (active)

Question: How did the max activation turn out when Nc1nc2ncc(CNc3ccc(C(=O)N[C@@H](CCC(=O)O)C(=O)O)cc3)nc2c(=O)[nH]1 was run?
Answer: -0.844%

Question: How did the max activation turn out when O=C1N=C(O)CN1/N=C/c1ccc(-c2ccc([N+](=O)[O-])cc2)o1 was run?
Answer: -4.97%

Question: For CC1=C(CC(=O)O)c2cc(F)ccc2/C1=C\c1ccc(S(C)=O)cc1 (stereo unspecified), which max activation is on record?
Answer: -1.51%

Question: CC(C)n1c(/C=C/[C@@H](O)C[C@@H](O)CC(=O)O)c(-c2ccc(F)cc2)c2ccccc21 was tested. Which Potency did it give?
Answer: 12.6 µM (active)

Each molecule was assayed against Nuclear receptor subfamily 1 group I member 2 (Homo sapiens) (UniProt O75469) (assay: CYP3A4 induction through human pregnane X receptor (PXR) by small molecules, qHTS assay (AID 1346984; further: nearly all actives have a fitted effect of over 40% in size)). Settings: DPX-2 HepG2 PXR, CYP3A4-luciferin luminescence, 24 h; series mostly up to 46.1 µM.
Method in brief: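 Human PXR activation is tracked via CYP3A4 promoter-luciferase in DPX-2 (HepG2) cells. Compounds treat cells for 24hr at 37C, and luminescence is read after One-Glo.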

Question: How did the outcome turn out when CC1Cc2ccccc2N1NC(=O)c1ccc(Cl)c(S(N)(=O)=O)c1 (stereo unspecified) was run?
Answer: inactive

Question: With CCOC(=O)[C@H](CCc1ccccc1)N[C@@H](C)C(=O)N1Cc2ccccc2C[C@H]1C(=O)O as the molecule, how does the outcome read?
Answer: inactive

Question: Which outcome does the source give for COC(=O)c1ccccc1O here?
Answer: inactive

Question: For CC#C[C@]1(O)CC[C@H]2[C@@H]3CCC4=CC(=O)CCC4=C3[C@@H](c3ccc(N(C)C)cc3)C[C@@]21C, which outcome is on record?
Answer: inactive

Question: Which outcome does the source give for Nc1nc2ncc(CNc3ccc(C(=O)N[C@@H](CCC(=O)O)C(=O)O)cc3)nc2c(=O)[nH]1 here?
Answer: inactive

Question: CC1=C(CC(=O)O)c2cc(F)ccc2/C1=C\c1ccc(S(C)=O)cc1 (stereo unspecified) was tested. Which outcome did it give?
Answer: inactive

What follows are molecules tested against Nuclear receptor subfamily 1 group I member 2 (Homo sapiens) (UniProt O75469) (assay: Human pregnane X receptor (PXR) activation by small molecules, qHTS assay (AID 1346985; further: nearly all actives have a fitted effect of over 40% in size)). Settings: DPX-2 HepG2 CYP3A4-luciferase, 24 h; series mostly up to 38.3 µM.
Method in brief: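 DPX-2 cells (HepG2 co-transfected with a PXR response element and a CYP3A4-promoter luciferase construct) were seeded at 2,000 per well, rested 5 hr at 37C, then exposed to DMSO-dissolved compounds for 24 hr. Activation was read as luciferase luminescence.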

Question: With CC1Cc2ccccc2N1NC(=O)c1ccc(Cl)c(S(N)(=O)=O)c1 (stereo unspecified) as the molecule, how does the outcome read?
Answer: inactive

Question: With CCOC(=O)[C@H](CCc1ccccc1)N[C@@H](C)C(=O)N1Cc2ccccc2C[C@H]1C(=O)O as the molecule, how does the outcome read?
Answer: inactive

Question: With COC(=O)c1ccccc1O as the molecule, how does the outcome read?
Answer: inactive

Question: For Nc1nc2ncc(CNc3ccc(C(=O)N[C@@H](CCC(=O)O)C(=O)O)cc3)nc2c(=O)[nH]1, which outcome is on record?
Answer: inactive

Question: How did the outcome turn out when CC1(C)O[C@@H]2C[C@H]3[C@@H]4C[C@H](F)C5=CC(=O)CC[C@]5(C)[C@H]4[C@@H](O)C[C@]3(C)[C@]2(C(=O)CO)O1 was run?
Answer: inactive

Question: How did the outcome turn out when CC1=C(CC(=O)O)c2cc(F)ccc2/C1=C\c1ccc(S(C)=O)cc1 (stereo unspecified) was run?
Answer: inactive
